Results reported in PubChem BioAssay AID652115 (Broad Institute, 2013).
Where “and” joins values, the source holds several entries; their conditions need not be identical. Equal entries are not always repeated. In all, about 330,000 compounds went through this assay and about 3,800 (1.2%) were called active. No stated cut-off is given here; in the data, active means inhibition above about 15%; inconclusive means no clear call, values can overlap the other calls; inactive means below that. Many of the other results were omitted from the sample, so actives are more common in it than they were.

Each compound was assayed against NAD-dependent protein deacylase sirtuin-5, mitochondrial (Homo sapiens) (UniProt Q9NXA8) (assay: blockers of sirtuin-5 deacylase activity – biochemical, fluorescence imaging, single point, set 5, primary screen (AID 652115)). Conditions: Purified SirT5, succinyl-peptide AMC, trypsin-coupled fluorescence; at 15 µM; stronger effect = higher value.
Sequence of NAD-dependent protein deacylase sirtuin-5, mitochondrial (Homo sapiens) (Q9NXA8 whole entry, looked up): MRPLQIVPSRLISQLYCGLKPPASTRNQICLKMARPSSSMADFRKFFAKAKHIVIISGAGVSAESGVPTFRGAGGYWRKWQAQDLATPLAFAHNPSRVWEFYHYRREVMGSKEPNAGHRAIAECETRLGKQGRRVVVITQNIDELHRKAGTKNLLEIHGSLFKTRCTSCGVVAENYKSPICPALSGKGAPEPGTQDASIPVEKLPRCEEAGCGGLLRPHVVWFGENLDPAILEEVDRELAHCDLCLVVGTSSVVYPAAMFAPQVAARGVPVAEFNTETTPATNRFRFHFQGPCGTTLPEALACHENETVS

inhibition, active:
Cc1ccc(S(=O)(=O)Nc2ccc3c(c2)C(=O)N([C@@H](C)CO)C[C@@H](C)[C@H](CN(C)Cc2ccc(Cl)c(Cl)c2)OCCCC[C@@H](C)O3)cc1 17.4%
Cc1cccc(C(=O)NCc2nnc(SC(C)C(=O)Nc3nnc(C)s3)n2C)c1 (stereo not given) 21.7%
N#CC(C#N)=CN=c1ccn(Cc2ccc(Cl)cc2Cl)cc1 16.1%
C[C@@H]1CN([C@H](C)CO)C(=O)c2cc(NC(=O)Nc3ccc4c(c3)OCO4)ccc2O[C@@H](C)CCCCO[C@@H]1CN(C)Cc1ccc2c(c1)OCO2 15.3%
COc1ccc2c3c(n(C)c2c1)[C@@H](CO)N(C(=O)Nc1cccc(F)c1)CC31CCN(Cc2nccs2)CC1 35.6%
C[C@H](CO)N1C[C@H](C)[C@@H](CN(C)Cc2ccc(-c3ccccc3)cc2)Oc2ccc(NC(=O)CCC(F)(F)F)cc2CC1=O 16.8%
OC[C@@H]1CN(Cc2cccs2)C[C@H](n2cnc3c(Nc4ccccc4)ncnc32)O1 19.4%
NC(=O)c1ccc(Nc2ccc3c(c2)CCC3)c([N+](=O)[O-])c1 28.4%
COc1ccccc1-c1nnc(NC(=O)c2ccc3ncsc3c2)o1 20.5%
C[C@@H]1CCCCO[C@H](CN(C)CC2CCCCC2)[C@H](C)CN([C@H](C)CO)C(=O)c2cc(NS(=O)(=O)c3ccc(F)cc3)ccc2O1 16%
CC1(C)N=C(N)NC(Nc2ccc(Cl)cc2)=N1 24.2%
COCCNc1nc(NCc2ccc(NC(C)=O)cc2)c2sccc2n1 16.4%
Cc1cc(/C=N/Nc2ccc([N+](=O)[O-])cn2)c(C)n1-c1cccc(C(=O)O)c1 17.7%

inhibition, inactive:
Cc1cnc(C)c(N2CCN(C(=O)C3CCC(=O)N(CCc4cccc(F)c4)C3)CC2)n1 (stereo not given) -3.12%
O=C(C1CCCC1)N1CC(=O)N2[C@H](C1)[C@@H](c1ccc(-c3cccnc3)cc1)[C@@H]2CO 1.11%
Cc1nnc(SCC2=C(C(=O)O)N3C(=O)C(NC(=O)Cn4nc(C)c(Cl)c4C)C3SC2)s1 (stereo not given) -1.34%
CC(C)NC(=O)Nc1ccc2c(c1)CC(=O)N([C@H](C)CO)C[C@H](C)[C@H](CN(C)Cc1ccc3c(c1)OCO3)O2 4.37%
Cc1ccc(NS(=O)(=O)c2ccc(N/N=C/c3ccccc3OCC(=O)O)c([N+](=O)[O-])c2)c(C)c1 -2.15%
COc1ccccc1-c1cnc2c(c1)C(=O)N([C@@H](C)CO)C[C@@H](C)[C@H](CN(C)Cc1cccnc1)O2 0.854%
O=C(Cc1ccccc1)N[C@H]1C=C[C@H](CC(=O)N2CCCCC2)O[C@@H]1CO 1.42%
CCC(=O)Nc1ccc2c(c1)C(=O)N(C)[C@H]1CC[C@H](CC(=O)NCC3CCCCC3)O[C@H]1CO2 -3.85%
C[C@H](CO)N1C[C@H](C)[C@H](CN(C)CC2CCCCC2)OCCCC[C@H](C)Oc2ccc(NC(=O)c3ccncc3)cc2C1=O 2.1%
C[C@@H](NC(=O)C[C@H]1C=C[C@@H](NC(=O)CN2CCOCC2)[C@@H](CO)O1)c1ccccc1 0.512%
CN(C)C(=O)[C@@H]1[C@@H](CO)[C@@H]2Cn3c(ccc(-c4ccncc4)c3=O)[C@H]1N2C(=O)NC1CCCC1 -68%
C[C@H]1CN([C@@H](C)CO)C(=O)c2cc(-c3cccc(F)c3)cnc2O[C@@H]1CN(C)C(=O)c1ccccn1 0.073%
CC(C)CC#Cc1cnc2c(c1)C(=O)N([C@@H](C)CO)C[C@@H](C)[C@@H](CN(C)S(=O)(=O)c1cccs1)O2 3.74%
COc1ccccc1CN1[C@H](CO)[C@H](c2ccccc2)C12CN(C(=O)c1ccccn1)C2 -0.913%
C/C=C/c1ccc2c(c1)O[C@H](CN(C)C)[C@H](C)CN([C@H](C)CO)S2(=O)=O -0.588%
COc1ccc(S(=O)(=O)Nc2ccc3c(c2)C(=O)N([C@@H](C)CO)C[C@H](C)[C@H](CN(C)Cc2ccc(C(F)(F)F)cc2)OCCCC[C@@H](C)O3)cc1 9.2%
COc1ccc2c3c(n(C)c2c1)[C@@H](CO)N(CC1CC1)CC31CN(C(=O)c2cccc(F)c2)C1 1.38%
CO[C@@H]1CN(C)C(=O)c2ccc(NC(=O)Nc3ccccc3)cc2OC[C@H](C)N(C(=O)CC2CC2)C[C@@H]1C 6.27%
COc1cccc(S(=O)(=O)N2C[C@@H]3N[C@H](C2)C3c2ccc(-c3cccc(C(=O)N(C)C)c3)cc2)c1 (stereo not given in full) 1.44% and 6.3%
O=C(C[C@H]1CC[C@H]2[C@@H](COC[C@H](O)CN2Cc2nccs2)O1)NCc1ccc(Oc2ccccc2)cc1 -0.449%
O=C(C[C@H]1CC[C@H]2[C@@H](COC[C@@H](O)CN2Cc2cccc(C(F)(F)F)c2)O1)NCc1ccncc1 2.67%
CC=Cc1ccc2n(c1=O)C[C@H]1[C@H](CO)[C@@H](C(=O)NCC3CC3)N(Cc3nccs3)[C@@H]21 (mixture of isomers) 1.01%
CCCC#Cc1ccc([C@@H]2[C@@H](CO)N3C(=O)CN(C(=O)Nc4cccc(F)c4)C[C@H]23)cc1 6.12%
CN1[C@@H]2c3ccc(-c4cccc(F)c4)c(=O)n3C[C@@H]2[C@@H](CO)[C@@H]1C(=O)NC1CCC1 1.95%
C/C=C/c1ccccc1[C@@H]1[C@@H](CO)N(S(=O)(=O)c2cccc(F)c2)[C@H]1C#N 2.5%
COc1ccc2c3c([nH]c2c1)[C@H](CO)N(C(=O)C1CCCCC1)CC31CCN(C(=O)c2ccncc2)CC1 -1.36%
Cc1ccc(C(=O)NCC(=O)NC2CC2)cc1 -1.54%
CC(C)NC(=O)N(C)C[C@H]1Oc2cc(C#Cc3ccccn3)ccc2S(=O)(=O)N([C@H](C)CO)C[C@@H]1C -0.996%
Cn1cnc(CCNC(=O)C[C@@H]2CC[C@H]3[C@@H](COC[C@@H](O)CN3C(=O)Nc3ccc(Cl)cc3)O2)c1 -1.27%
O=C(C[C@H]1CC[C@@H]2[C@H](COC[C@H](O)CN2S(=O)(=O)c2ccc(F)cc2)O1)NCCN1CCCCC1 -1.86%
C[C@@H]1CN([C@H](C)CO)S(=O)(=O)c2ccc(C#CC3CCCC3)cc2O[C@@H]1CN(C)C(=O)Cc1ccncc1 6.26%
O=C(N[C@H]1CC[C@H](CCn2cc(-c3ccccc3F)nn2)O[C@@H]1CO)c1ccc2c(c1)OCO2 1.25%
CCOC(=O)c1cnc2nc(SCc3ccccc3Cl)[nH]n2c1=O -0.638%
NC(=O)c1ccc(NC(=O)COC(=O)c2c3c(nc4ccccc24)/C(=C\c2ccc4c(c2)OCO4)CCC3)cc1 -2.29%
O=C(c1cccnc1)N1CC(=O)N2[C@H](C1)[C@H](c1ccc(-c3ccccc3F)cc1)[C@@H]2CO -2.3%
Cc1nn(CC(=O)Nc2ccc(F)cc2)c(=O)c2ccccc12 -1.48%
COCC(=O)Nc1ccc2c(c1)C(=O)N(C)C[C@@H](OC)[C@@H](C)CN(C(=O)Cc1ccccn1)[C@@H](C)CO2 -3.53%
O=C(COC(=O)c1cccnc1Cl)NC12CC3CC(CC(C3)C1)C2 0.076%
Cc1noc(C)c1/C=N/Nc1ccc2ccccc2n1 -4.8%
COc1cccc(S(=O)(=O)N[C@@H]2C=C[C@H](CC(=O)NC3CCC3)O[C@@H]2CO)c1 -3.76%
O=C(C[C@H]1CC[C@H](NS(=O)(=O)c2ccccc2)[C@H](CO)O1)NCc1ccncn1 6.51%
COc1ccc(S(=O)(=O)Nc2ccc3c(c2)C(=O)N([C@H](C)CO)C[C@@H](C)[C@H](CN(C)Cc2ccccc2)O3)cc1 5.6%
O=C(C[C@@H]1CC[C@H](NC(=O)NC2CCCCC2)[C@H](CO)O1)NCc1ccc(F)cc1 2.17%
Cc1ccccc1NC(=O)c1cnn(-c2ccccc2)c1NC(=O)c1ccco1 3.74%
C[C@H](CO)N1C[C@H](C)[C@H](CN(C)C(=O)c2cccnc2)Oc2ncc(C3=CCCC3)cc2C1=O -8.88%
CCNC(=O)C[C@@H]1CC[C@@H]2[C@H](COc3ccc(NC(=O)Nc4cccc(C)c4)cc3C(=O)N2C)O1 -1.08%
CCNC(=O)c1cc2c(c(-c3cccc(C4=CCCC4)c3)n1)[C@H](CCO)N([S@@](=O)C(C)(C)C)C2 13.7%
O=C(CN1CCOCC1)N1CCCCN2[C@@H](CO)[C@H](c3ccc(-c4ccccc4)cc3)[C@@H]2C1 -2%
O=C(C1CCC1)N1CC(=O)N2[C@@H](CO)[C@@H](c3ccc(C#Cc4cccc(F)c4)cc3)[C@@H]2C1 -4.53%
CO[C@@H]1CN(C)C(=O)c2cc(NS(C)(=O)=O)ccc2OC[C@H](C)N(C(=O)C2CC2)C[C@@H]1C 1.74%
C[C@@H]1CN([C@H](C)CO)C(=O)Cc2cc(NC(=O)Cc3ccccc3)ccc2O[C@H]1CN(C)Cc1ccc(Oc2ccccc2)cc1 11.3%
CNC(=O)C[C@H]1CC[C@H]2[C@H](COc3ccc(NC(=O)c4cccc(F)c4)cc3C(=O)N2C)O1 -1.94% and 2.58%
